Screens (PubChem BioAssay)
Pf growth 48h = inhibits P. falciparum growth in the first generation, 48 h; P. falciparum luciferase growth in erythrocytes, 48 h; Potency, µM (doses to about 28.7 µM), inactives show at the highest dose activity change, negative = inhibition, hits mostly inhibitors; 310,000 compounds, 5.9% hits; further: on the % scale 0 is the no-effect control and ±100 the full control effect
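Compounds are pin-transferred into medium, infected erythrocytes (2% hematocrit, 0.1% parasitemia final) are added, and plates sit one parasite generation at 37 C in 5% CO2. Detection reagent is then added and luminescence measured.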
RE007 growth inh = less growth of the S. pombe RE007 Vpr strain; S. pombe RE007 Vpr strain, BacTiter-Glo ATP luminescence, 24 h; Potency, µM (series often up to 92.2 µM), without a hit: at the highest dose activity change, negative = less growth, most hits filed as inhibitors; 360,000 compounds, 0.21% hits; AID 651644; active means well fitted falling curve with a large enough effect; inconclusive means small, poorly fitted or top-dose-only effect; inactive means no such curve, though single readings can be large or run the other way; further: on the % scale 0 is the no-effect control and ±100 the full control effect; nearly all actives have a fitted effect of over 50% in size
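Fission yeast strain RE007, carrying one chromosomally integrated HIV-1 vpr copy, was seeded at OD 0.01 in PMG+AL medium with 23 nL pinned compound. After 24 h at 30 °C and 99% humidity, viability was read by BacTiter-Glo luminescence.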
SARS PLP yeast = blocks SARS-CoV papain-like protease in a yeast assay | 330,000 compounds, 0.19% hits | Potency, µM (titrated, usually from 32.9 µM), without a hit: at the highest dose activity, positive = growth rescue, actives largely listed as activators | S. cerevisiae expressing SARS-CoV PLpro, growth rescue; calls by dose curve; further: 0% is about no effect; nearly all actives have a fitted effect of over 55% in size
NS1 inh = influenza NS1 inhibition; 270,000 compounds, 0.4% hits; Potency, µM (doses to about 46.1 µM), without a hit: at the top dose activity, positive = more growth; calls by dose curve; further: actives are rising curves; nearly all actives have a fitted effect of over 50% in size
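Recovery from NS1-induced slow growth read by OD600 in budding yeast switched to galactose assay medium (pH 6.0, -URA) at 1:100 dilution. Compound 23 nl per well; the matching strain lacking NS1 serves as control.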
Pf growth 96h = inhibits malaria parasite growth, 96 h; AID 504834; P. falciparum luciferase reporter growth, 96 h; 320,000 compounds, 6.9% hits; Potency, µM (doses to about 28.7 µM), for the others: at the top dose activity change, negative = inhibition, usual class: inhibitors; further: on the % scale 0 is the no-effect control and ±100 the full control effect
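Two parasite generations (96 h, 37 C, 5% CO2) of compound exposure in infected erythrocytes (0.05% parasitemia, 2% hematocrit). Luciferase-reporter P. falciparum; decreased luminescence indicates inhibited growth, aimed at apicoplast-acting delayed death.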
* = called active by the depositor; i = inactive; ? = inconclusive; nt = no result given. Only some compounds are listed: those with a hit (about 9.5% of all), similar ones and a draw of the others. Unless noted, the call rests on the fitted dose curve; in most records, active means well fitted inhibition curve with a large enough effect; inconclusive means small, poorly fitted or top-dose-only effect, or another doubt; inactive means no such curve, though single readings can be large or run the other way. Potency means the concentration at half of the fitted maximal effect.

SMILES	Pf growth 48h	RE007 growth inh	SARS PLP yeast	NS1 inh	Pf growth 96h
CCN(CCCNC(=O)C1c2ccccc2C(=O)N(CCOC)C1c1ccc(F)cc1)Cc1ccccc1 (configuration not stated)	-30%	-5%	7%	nt	-20%
Cc1cc(NC(=O)c2ccco2)c(=O)n(Cc2cccc(C(F)(F)F)c2)c1	-7%	-4%	-3%	14%	5%
CCC(CCC(=O)Nc1nncs1)C(=O)O (configuration not stated)	nt	nt	-7%	3%	24%
Oc1c(Cl)cc(CN2CCCCC2)c2cccnc12	3.7µM*	nt	21%	-64%	1%
CCOC(=O)c1c(C)nc2sc3c(=O)n(-c4ccc(C(C)=O)cc4)nnc3c2c1-c1ccc(OC)cc1	?	8%	-14%	-6%	-14%
COc1ccc(C=O)cc1CN1C(=O)c2ccccc2C1=O	?	-7%	16%	-18%	0.15µM*
CCOc1ccc(-c2cc3cc(OC)c(OC)cc3c(C)n2)cc1	-14%	-8%	11%	nt	36%
CC1(C)CC(=O)C2=C(C1)Nc1cc3c(cc1C2c1ccc(F)cc1)OCO3 (configuration not stated)	?	4%	-11%	3%	5.2µM*
O=C(CCSc1ccc(Cl)cc1)N1CCCCCC1	143%	?	4%	-17%	1µM*
CC(C)Cn1c(=O)c2c(nc3n2CC(C)CN3Cc2ccccc2)n(C)c1=O (configuration not stated)	?	13%	3%	-4%	?
Cc1cnc(C(=O)OC(C(=O)c2c[nH]c3ccccc23)c2ccccc2)cn1 (configuration not stated)	13%	-4%	-10%	nt	32%
CCCCn1nc(C(=O)NCC2COc3ccccc3O2)c2ccccc2c1=O (configuration not stated)	10µM*	-1%	1%	nt	?
COc1ccc(-c2csc(C(C#N)=C(O)CSc3nccn3C)n2)cc1OC	nt	13%	nt	nt	nt
COc1ccc(Br)cc1CN(C)C(=O)C1=CC=CN2CCS(=O)(=O)N=C12	nt	-16%	-18%	nt	nt
C=C1C(=O)OC2CC(C)C3C=CC(=O)C3(C)C(O)C12 (configuration not stated)	nt	-5%	nt	nt	nt
Cc1c(CN(C)C)c2c(n1C)C(=O)c1ccc(Br)cc1-2	?	-2%	-3%	-5%	12µM*
O=C(Nc1c(-c2ccc3c(c2)OCO3)[nH][nH]c1=O)c1ccccc1	nt	-1%	nt	nt	nt
Cc1ccc(C(O)CN2C3=NCCCN3c3ccccc32)cc1 (configuration not stated)	?	-14%	20%	3%	4.1µM*
Cc1nc2ccc(NC(=O)c3ccc(C)c(S(=O)(=O)N4CCOCC4)c3)cc2s1	?	16%	7%	nt	?
